Data as given in PubChem BioAssay.
Activity calls are given as the source filed them.

Key:
Albumin (Bos taurus) = Albumin (Bos taurus) (UniProt P02769); experiment: compounds binding labelled BSA control protein – biochemical, small-molecule microarray, Alexa647 label, 635/667 nm fluorescence, artefact control for SMM control protein annotation, profiling panel (AID 1118); conditions: BSA-A647 binding, fluorescence 635 nm, higher = more signal;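 also: score merges 667 nm emission intensity and signal-to-noise per printed compound spot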
[1] = probe aXIP binding to arrayed compounds – biochemical, NeuroSMM set, 635/667 nm fluorescence, primary screen (AID 1119); conditions: small-molecule microarray, higher = more signal, called active from +8 up or from −8 down;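 also: probe is the protein aXip251-270 applied at 1 µg/mL to compound-printed slides; binding of probe to printed compounds measured as 667 nm fluorescence plus signal to noise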
[2] = probe aNOTCH3 binding on compound microarray – biochemical, small-molecule microarray, 635/667 nm fluorescence, primary screen (AID 1120); conditions: higher = more signal;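 also: probe is a biotin-tagged antibody raised against NOTCH3 rather than NOTCH3 protein; score merges spot fluorescence near 667 nm with spot signal to noise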
[3] = probe aNOTCH2 binding on compound microarray – biochemical, small-molecule microarray, 635/667 nm fluorescence, primary screen (AID 1121); conditions: higher = more signal;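 also: score merges feature fluorescence read at 667 nm with its signal to noise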
[4] = target: Carbonic anhydrase 2 (Homo sapiens) (UniProt P00918); experiment: compounds binding carbonic anhydrase 2 – biochemical, small-molecule microarray, Alexa647-labelled CAII, profiling panel (AID 1122); conditions: CAII-A647 binding fluorescence, higher = more signal
[5] = COS7 lysate on small-molecule microarray, probe aHis, 635 nm (AID 1123); conditions: COS7 cell lysate, fluorescence, higher = more signal;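 also: z-score combines 667nm fluorescence intensity with signal-to-noise per printed compound spot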
[6] = probe aLAP1 signal on lysate-treated microarray – cell lysate, small-molecule microarray, COS7 lysate, primary screen (AID 1124); conditions: probe aLAP1, fluorescence, higher = more signal;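 also: lysate comes from COS7 cells expressing LAP1 and is applied at 0.3 µg/mL; score merges spot fluorescence near 667 nm with signal-to-noise over triplicate slides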
Sam68 (KHDRBS1) = experiment: compounds binding KHDRBS1 protein – biochemical, small-molecule microarray, 635 nm fluorescence, primary screen (AID 1125); conditions: higher = more signal;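 also: score merges 667 nm channel intensity with signal to noise over triplicate slides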
[7] = tested on: Chordin-like protein 2 (CHRDL2); experiment: compounds binding chordin-like 2 – biochemical, small-molecule microarray, 635 nm fluorescence, primary screen (AID 1126); conditions: fluorescence 635 nm, higher = more signal;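 also: printed compound slides probed with Chrdl2 protein at 4 µg/mL for 1 h at 4 C; score merges 667 nm emission intensity with signal to noise over three replicate slides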
[8] = target: Concanavalin-A (Canavalia ensiformis) (UniProt P02866); experiment: compounds binding concanavalin A lectin – biochemical, small-molecule microarray, Alexa647 label, 635 nm, artefact control for SMM control protein annotation, primary screen (AID 1127); conditions: ConA-A647 binding fluorescence, higher = more signal;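 also: z combines 667 nm emission intensity with signal-to-noise across three replicate slides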
[9] = compounds binding Alexa647 anti-His antibody – biochemical, small-molecule microarray, 635 nm fluorescence, artefact control for SMM control protein annotation, primary screen (AID 1128); conditions: higher = more signal;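 also: score merges feature fluorescence with signal-to-noise for each printed compound spot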
[10] = tested on: Human papillomavirus type 1a E7 protein (residues 1-88); experiment: HPV1a E7 small-molecule binders, primary screen, biochemical, small-molecule microarray, residues 1-88, 635 nm (AID 1129); conditions: small-molecule microarray binding, fluorescence 635 nm; higher = more signal
[11] = target: Focal adhesion kinase 1 (Homo sapiens) (UniProt Q05397); experiment: PTK2 protein binding on printed compound slides – biochemical, small-molecule microarray, 635/667 nm fluorescence, BSA, DTT, primary screen (AID 1130); conditions: 635 nm fluorescence, higher = more signal;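 also: composite of spot emission at 667 nm and signal to noise over triplicate slides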
[12] = tested on: Fibrinogen (Alexa647-labelled); experiment: Alexa647-fibrinogen binding to printed small molecules – biochemical, small-molecule microarray, 635/667 nm fluorescence, artefact control for SMM control-protein annotation, profiling panel (AID 1131); conditions: fibrinogen-A647 binding fluorescence, higher = more signal;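 also: z-score merges 667 nm fluorescence with per-spot signal-to-noise over triplicate slides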
[13] = target: Follistatin (Homo sapiens) (UniProt P19883); experiment: FST protein binding to printed compounds – biochemical, small-molecule microarray, 635/667 nm fluorescence, primary screen (AID 1132); conditions: 635 nm fluorescence, higher = more signal
[14] = target: Fibroblast growth factor 2 (Homo sapiens) (UniProt P09038); experiment: basic fibroblast growth factor binding to printed compounds – biochemical, small-molecule microarray, 635/667 nm fluorescence, primary screen (AID 1133); conditions: FGF2, fluorescence 635/667, higher = more signal
[15] = JC-1 mitochondrial potential readout, lung cancer cells – cell-based, A549, JC-1 fluorescence, basal, 24 h, 100 nL, profiling panel (AID 1138); conditions: higher = more signal;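 also: A549 lung adenocarcinoma cells under basal conditions with no added stimulus; test concentration not given here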
Lefty1 = Lefty1 protein binding to printed compounds – biochemical, small-molecule microarray, 635/667 nm fluorescence, primary screen (AID 1139); conditions: fluorescence 635/667, higher = more signal
[16] = tested on: wheat germ agglutinin (Triticum aestivum), Alexa647-labelled; experiment: Alexa647-WGA lectin binding to printed small molecules – biochemical, small-molecule microarray, 635/667 nm fluorescence, artefact control for SMM control-protein annotation, profiling panel (AID 1140); conditions: WGA-A647 binding, 635 nm fluorescence, higher = more signal;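 also: score merges 667 nm feature emission with signal to noise over triplicate slides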
[17] = target: Luciferin 4-monooxygenase (Photinus pyralis) (UniProt P08659); experiment: inhibition of purified Photinus pyralis luciferase – biochemical, luminescence, purified enzyme, 2006 set, primary screen (AID 1141); conditions: purified firefly luciferase, SteadyGlo luminescence, 30 min; higher = more signal, called active from +8 up or from −8 down;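 also: cell-free assay with purified firefly luciferase at 100 ng per well in PBS; test concentration not given here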
Sequence of Luciferin 4-monooxygenase (Photinus pyralis) (P08659 whole entry, looked up): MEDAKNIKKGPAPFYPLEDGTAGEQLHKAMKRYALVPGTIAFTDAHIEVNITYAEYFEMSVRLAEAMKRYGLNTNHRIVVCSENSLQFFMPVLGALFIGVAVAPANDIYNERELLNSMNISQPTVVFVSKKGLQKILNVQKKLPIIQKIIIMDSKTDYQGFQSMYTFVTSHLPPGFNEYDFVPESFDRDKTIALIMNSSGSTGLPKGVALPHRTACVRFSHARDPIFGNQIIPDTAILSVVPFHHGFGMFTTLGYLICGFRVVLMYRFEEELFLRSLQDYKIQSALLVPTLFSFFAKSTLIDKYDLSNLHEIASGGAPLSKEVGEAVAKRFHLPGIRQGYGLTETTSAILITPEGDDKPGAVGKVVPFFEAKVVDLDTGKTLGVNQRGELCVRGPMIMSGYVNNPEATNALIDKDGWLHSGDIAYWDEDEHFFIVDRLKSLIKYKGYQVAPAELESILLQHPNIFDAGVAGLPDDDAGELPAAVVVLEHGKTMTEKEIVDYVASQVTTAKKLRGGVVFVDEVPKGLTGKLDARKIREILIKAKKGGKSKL

Sequence of Fibroblast growth factor 2 (Homo sapiens) (P09038 whole entry, looked up): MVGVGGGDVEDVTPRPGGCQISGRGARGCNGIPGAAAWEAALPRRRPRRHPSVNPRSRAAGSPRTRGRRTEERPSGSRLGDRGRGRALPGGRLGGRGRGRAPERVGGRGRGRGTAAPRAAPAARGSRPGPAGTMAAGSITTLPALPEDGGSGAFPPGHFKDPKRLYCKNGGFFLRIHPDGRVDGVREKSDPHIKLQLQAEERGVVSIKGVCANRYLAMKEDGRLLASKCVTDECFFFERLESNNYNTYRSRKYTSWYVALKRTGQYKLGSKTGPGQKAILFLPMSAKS
Sequence of Follistatin (Homo sapiens) (P19883 whole entry, looked up): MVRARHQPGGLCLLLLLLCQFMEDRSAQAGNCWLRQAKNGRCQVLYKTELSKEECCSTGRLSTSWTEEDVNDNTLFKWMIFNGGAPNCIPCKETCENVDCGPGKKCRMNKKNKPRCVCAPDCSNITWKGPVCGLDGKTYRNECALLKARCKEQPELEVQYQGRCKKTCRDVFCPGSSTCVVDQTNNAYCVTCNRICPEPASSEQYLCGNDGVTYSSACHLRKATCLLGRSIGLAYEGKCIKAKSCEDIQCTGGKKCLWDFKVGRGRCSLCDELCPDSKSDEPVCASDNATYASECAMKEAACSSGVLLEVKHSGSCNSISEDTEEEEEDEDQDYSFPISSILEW
Sequence of Focal adhesion kinase 1 (Homo sapiens) (Q05397 whole entry, looked up): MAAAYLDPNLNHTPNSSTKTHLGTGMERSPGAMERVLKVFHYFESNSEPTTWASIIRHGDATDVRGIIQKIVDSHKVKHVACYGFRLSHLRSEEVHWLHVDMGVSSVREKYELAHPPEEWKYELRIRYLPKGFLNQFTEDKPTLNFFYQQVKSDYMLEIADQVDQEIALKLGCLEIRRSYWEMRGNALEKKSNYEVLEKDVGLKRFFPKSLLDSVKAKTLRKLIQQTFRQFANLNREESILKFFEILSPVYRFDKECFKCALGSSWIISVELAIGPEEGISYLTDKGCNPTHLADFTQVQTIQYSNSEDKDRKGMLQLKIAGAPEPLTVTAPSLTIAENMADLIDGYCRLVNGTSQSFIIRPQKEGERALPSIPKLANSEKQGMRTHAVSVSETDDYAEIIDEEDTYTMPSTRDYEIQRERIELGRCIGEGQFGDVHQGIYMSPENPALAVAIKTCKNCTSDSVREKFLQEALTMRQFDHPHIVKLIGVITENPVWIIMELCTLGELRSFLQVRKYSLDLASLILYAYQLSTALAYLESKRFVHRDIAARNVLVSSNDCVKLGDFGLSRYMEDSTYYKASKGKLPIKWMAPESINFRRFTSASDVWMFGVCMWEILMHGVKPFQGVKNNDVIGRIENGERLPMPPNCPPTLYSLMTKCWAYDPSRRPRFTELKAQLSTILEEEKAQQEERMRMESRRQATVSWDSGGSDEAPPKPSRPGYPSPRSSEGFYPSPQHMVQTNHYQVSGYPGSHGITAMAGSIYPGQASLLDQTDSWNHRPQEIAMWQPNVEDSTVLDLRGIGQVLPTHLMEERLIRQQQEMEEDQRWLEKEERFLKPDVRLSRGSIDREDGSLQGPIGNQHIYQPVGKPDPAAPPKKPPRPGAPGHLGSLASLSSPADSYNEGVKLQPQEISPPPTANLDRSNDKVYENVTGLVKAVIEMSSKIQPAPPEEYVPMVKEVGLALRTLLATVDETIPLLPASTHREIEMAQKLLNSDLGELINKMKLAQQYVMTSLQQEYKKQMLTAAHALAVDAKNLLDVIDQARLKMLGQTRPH
Sequence of Concanavalin-A (Canavalia ensiformis) (P02866 whole entry, looked up): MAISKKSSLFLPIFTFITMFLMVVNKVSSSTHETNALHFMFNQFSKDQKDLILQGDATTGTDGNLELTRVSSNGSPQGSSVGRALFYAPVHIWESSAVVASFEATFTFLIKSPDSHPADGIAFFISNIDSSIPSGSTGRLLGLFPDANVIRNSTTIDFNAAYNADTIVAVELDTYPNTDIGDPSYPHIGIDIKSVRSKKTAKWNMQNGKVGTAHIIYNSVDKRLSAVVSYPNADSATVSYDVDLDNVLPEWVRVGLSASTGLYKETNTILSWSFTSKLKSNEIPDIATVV
Sequence of Albumin (Bos taurus) (P02769 whole entry, looked up): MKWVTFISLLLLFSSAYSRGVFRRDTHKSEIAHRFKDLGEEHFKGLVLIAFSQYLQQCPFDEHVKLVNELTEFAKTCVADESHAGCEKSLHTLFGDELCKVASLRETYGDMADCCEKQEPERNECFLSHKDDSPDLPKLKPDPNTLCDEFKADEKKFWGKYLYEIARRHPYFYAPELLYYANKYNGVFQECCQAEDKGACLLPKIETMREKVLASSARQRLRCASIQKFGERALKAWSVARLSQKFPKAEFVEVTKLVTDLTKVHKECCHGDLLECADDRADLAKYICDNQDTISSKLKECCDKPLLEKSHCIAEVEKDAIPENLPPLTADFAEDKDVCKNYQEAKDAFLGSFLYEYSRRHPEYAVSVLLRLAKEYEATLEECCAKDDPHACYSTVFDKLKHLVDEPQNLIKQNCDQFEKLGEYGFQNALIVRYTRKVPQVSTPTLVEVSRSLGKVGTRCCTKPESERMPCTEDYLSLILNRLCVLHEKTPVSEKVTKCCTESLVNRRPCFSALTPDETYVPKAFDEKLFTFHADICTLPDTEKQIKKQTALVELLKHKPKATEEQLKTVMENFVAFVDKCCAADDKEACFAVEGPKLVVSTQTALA

| Compound | composite z-score (Albumin (Bos taurus)) | composite Z-score [1] | composite z-score [2] | composite z-score [3] | composite z-score [4] | composite z-score [5] | composite z-score [6] | composite z-score (Sam68 (KHDRBS1)) | composite z-score [7] | composite z-score [8] | composite z-score [9] | composite z-score [10] | composite z-score [11] | composite z-score [12] | composite z-score [13] | composite z-score [14] | z-score [15] | composite z-score (Lefty1) | composite z-score [16] | z-score [17] |
| --- | --- | --- | --- | --- | --- | --- | --- | --- | --- | --- | --- | --- | --- | --- | --- | --- | --- | --- | --- | --- |
| CCC[C@@H]1C[C@@]1(CCC)[C@@H](NC(=O)OCc1ccccc1)c1ccc(-c2ccccc2)cc1 | -0.477 | 0.572 (inactive) | 0.112 | 0.0339 | -0.198 | 0.27 | 0.643 | -0.303 | -0.141 | -0.914 | -0.526 | -0.691 | -0.278 | -1.37 | 0.136 | -0.824 | 0.289 | -0.543 | -0.693 | -0.765 (inactive) |
| Cc1ccccc1C(O)C1C=CC2C(=O)N(C)C(=O)C2N1N(c1ccccc1)c1ccccc1 (stereo not given) | 0.25 | 0.111 (inactive) | 0.84 | 0.473 | 0.833 | -0.266 | 0.307 | -1.29 | 0.682 | -0.752 | 1.13 | -0.298 | -0.128 | 0.354 | 0.799 | -0.0234 | 0.429 | -0.543 | 0.641 | -0.609 (inactive) |
| C=CCN1C(=O)[C@@]2(O[C@@H](CCn3cc([C@H](O)c4ccccc4)nn3)[C@H]([Si](C)(C)c3ccc(OC)cc3)[C@H]2C)c2cc(N3CCC3=O)ccc21 | 0.292 | 0.346 (inactive) | -0.132 | -0.189 | 0.489 | 0.901 | 0.249 | 0.636 | 0.163 | 0.0967 | 1.65 | 1.09 | -0.082 | -0.117 | 0.345 | 0.0863 | 2.25 | -0.127 | 0.552 | -1.21 (inactive) |
| CCCCC(O)C1C=CC2C(=O)N(c3ccccc3)C(=O)C2N1Nc1ccc(C(C)C)cc1 (stereo not given) | 0.898 | -0.535 (inactive) | 0.315 | -0.0073 | 0.712 | 2.85 | 0.201 | 1.32 | -0.408 | 1.07 | 0.236 | 1.22 | 0.536 | 1.01 | 0.967 | -0.138 | -0.142 | 0.451 | 0.394 | -1.46 (inactive) |
| COc1cc2c(cc1OC)CN(C(=O)[C@@H]1[C@H]3C(=O)O[C@H](c4ccccc4)[C@H](c4ccccc4)N3[C@H](c3ccc(OCCO)cc3)[C@@]13C(=O)Nc1ccccc13)CC2 | 0.299 | 0.817 (inactive) | 0.131 | -0.114 | 0.634 | 2.25 | 0.141 | 1.31 | 0.508 | 1.15 | 1.04 | 1.25 | 0.164 | 0.971 | 1.31 | 1.26 | -0.957 | 1.19 | 1.3 | -1.65 (inactive) |
| COC(=O)[C@@]1(Cc2ccccc2)[C@H]2c3cc(C(=O)N(C)C)n(Cc4c(CO)[nH]cc(C)c4=O)c3C[C@H]2CN1C(=O)c1ccccc1 | 0.96 | 0.546 (inactive) | 0.163 | -0.0351 | 0.777 | 1.35 | -0.056 | 0.432 | -0.26 | 0.295 | 0.886 | 0.677 | 0.206 | 0.819 | -0.0699 | -0.615 | 0.238 | -0.016 | 1 | 0.379 (inactive) |
| O=C1NC(=O)C2C1C=CC(C(O)c1c(F)cccc1Cl)N2Nc1ccc(Cl)cc1Cl (stereo not given) | 1.04 | 0.122 (inactive) | 0.525 | 0.232 | 0.599 | 3.11 | 1.12 | 0.79 | -0.879 | 0.44 | 1.23 | 1.2 | 1.6 | 0.296 | -0.0649 | -0.891 | -1.15 | -0.507 | 1.31 | 0.231 (inactive) |
| COCCOC(=O)N1C(=O)[C@@]2(c3cc(C#CC4(O)CCCCCC4)ccc31)[C@H](c1ccc(O)cc1)N1[C@H](c3ccccc3)[C@H](c3ccccc3)OC(=O)[C@H]1[C@@H]2C(=O)NC[C@H](O)c1ccccc1 | 0.179 | 0.534 (inactive) | -0.0133 | 0.0296 | 0.522 | 2.46 | 1.46 | 1.3 | 0.97 | 1.02 | 0.496 | 1.16 | 0.987 | 0.87 | 1.26 | 1.64 | -0.939 | 1.28 | 0.733 | -0.001 (inactive) |
| COC(=O)[C@@]1(Cc2ccc(F)cc2)[C@H]2c3cc(C(=O)N(C)C)n(Cc4cc(F)cc5c4OCOC5)c3C[C@H]2CN1C(=O)c1ccccc1 | 1.07 | -0.199 (inactive) | 0.24 | 0.105 | 0.376 | 2.97 | 0.271 | 1.33 | -0.535 | 1.04 | 1.06 | 1.19 | 1.5 | 1 | 1.04 | -0.0284 | -0.915 | 0.444 | 1.06 | -0.724 (inactive) |
| C=CCNC(=O)[C@H]1[C@@H]2C(=O)O[C@@H](c3ccccc3)[C@@H](c3ccccc3)N2[C@@H](c2ccc(O)cc2)[C@]12C(=O)N(C(=O)OCCOC)c1ccccc12 | 0.299 | 0.255 (inactive) | -0.091 | 0.0487 | 0.385 | 2.18 | 0.701 | 1.17 | 0.0889 | 0.745 | 3.08 | 1.24 | 0.484 | 0.886 | 0.852 | 0.198 | -0.8 | 0.31 | 0.708 | -0.109 (inactive) |
| CC(C)Cc1ccc(CN2CC[C@@H](NC(=O)Nc3ccccc3)C2)cc1 | 0.476 | -0.119 (inactive) | -0.133 | -0.0974 | 0.119 | -0.104 | 0.397 | -0.0489 | 0.214 | -0.0211 | -0.0844 | -1.63 | 0.0749 | 0.494 | -0.182 | -0.0224 | -0.749 | 0.08 | 0.244 | 0.398 (inactive) |
